Measured values: PubChem BioAssay (NCI)
About 83,000 compounds went through this panel and 20% of them were active in at least one assay; those are over-represented in the sample as a whole.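 Single-dose data. Exposure time 48 hours. Values below 10 considered active.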 A number with no mark means an inactive call. Active and inactive are the calls of the source.

What was measured:
Test in all cases: NCI-60 one-dose screen, 48 h (100 = growth as untreated, 0 = no growth, -100 = all killed)
T-47D breast = details: 10 µM
BT-549 breast = details: 10 µM
MDA-MB-435 melanoma = details: 10 µM
SW-620 colon = details: 10 µM
MCF7 breast = details: 10 µM unless noted
HCT-116 colon = details: 10 µM
HCC-2998 colon = details: 10 µM
KM12 colon = details: 10 µM

SMILES | growth (T-47D breast) | growth (BT-549 breast) | growth (MDA-MB-435 melanoma) | growth (SW-620 colon) | growth (MCF7 breast) | growth (HCT-116 colon) | growth (HCC-2998 colon) [%] | growth (KM12 colon)
c1cc[n+](C2c3ccccc3C([n+]3ccccc3)c3ccccc32)cc1 (stereo unspecified) | 75.5% | 100% | 79.3% | 69.8% | 68.8% | 68.2% | 68.2 | 56.7%
COC(=O)c1cccnc1 | 118% | 85.5% | 105% | 97.4% | 96.4% | 97.8% | 104 | 112%
O=C(CN1CCNCC1)N1CCOCC1 | 102% | 113% | 109% | 108% | 97.8% | 103% | – | 108%
CC(=O)OCC1OC(OC2=C(CC=C(C)C)C(=O)c3ccccc3C2=O)C(OC(C)=O)C(OC(C)=O)C1OC(C)=O (stereo unspecified) | -61.3% (active) | -6.85% (active) | -17.1% (active) | 11.1% | -60.2% (active) | 1.75% (active) | – | 5.15% (active)
C=CC(O)CCC (stereo unspecified) | 113% | 112% | 90.4% | 101% | 95.3% | 112% | 113 | 109%
CCOC(=O)Nc1nn[nH]n1 | 113% | 106% | 111% | 90.2% | 103% | 107% | – | 106%
Cc1cc(=O)n(-c2ccc(F)cc2)[nH]1 | 69.5% | 105% | 105% | 103% | 86.7% | 104% | 106 | 106%
C=CCNc1ccccc1 | 103% | 99% | 119% | 106% | 87.4% | 92.4% | – | 109%
COc1ccc(/C=C/c2cccc[n+]2C)cc1 | 97.4% | 89.8% | 100% | 79.9% | 96% | 106% | – | 33%
O=C(Cc1ccccc1)Cc1ccccc1 | 102% | 107% | 105% | 101% | 106% | 98.1% | – | 103%
C[C@@H](c1ccccc1)[C@@H](C(=O)O)c1ccccc1 | 101% | 97.6% | 104% | 103% | 93.4% | 102% | – | 109%
O=C(CCNNC(=O)c1ccncc1)NCc1ccccc1 | 94.4% | 134% | 95.7% | 96% | 89.9% | 105% | 111 | 97.5%
CC1Cc2ccccc2O1 (stereo unspecified) | 104% | 134% | 124% | 111% | 99.6% | 112% | 86.4 | 107%
CCOC(=O)C(CCC(C)C)C(=O)OCC | 100% | 104% | 102% | 102% | 97.5% | 108% | 101 | 104%
COS(=O)(=O)c1ccc(Br)cc1 | 93.9% | 113% | 110% | 97.5% | 97.3% | 93.9% | 99.8 | 91.7%
O=S(=O)(O)c1ccc(O)c2ccccc12 | 99.4% | 91.6% | 113% | 97.3% | 94.3% | 98.4% | 114 | 102%
Cc1ccc(C(=O)N/N=C/c2ccc3c(c2)OCO3)cc1 | 94.7% | 107% | 92.7% | 106% | 103% | 92.4% | 96 | 82.1%
O=C(O)c1ccc(S(=O)(=O)O)cc1 | 106% | 121% | 114% | 104% | 96.2% | 108% | 105 | 109%
CCN(CC)c1ccc2nc3ccc(=[N+](CC)CC)cc-3oc2c1 | -2.86% (active) | 48% | -14.7% (active) | 6.33% (active) | -34.9% (active) | -40.7% (active) | – | 4.22% (active)
COC(=O)/C=C1\Sc2cc(F)ccc2NC1=O | 84.5% | 127% | 100% | 127% | 83.7% | 90.1% | 126 | 107%
Cc1cc(=O)[nH]c(NN=C2CCCC2)n1 | 103% | 122% | 110% | 111% | 104% | 107% | – | 110%
Cn1cnc2nc(Cl)nc(Cl)c21 | 56.7% | -28.5% (active) | -20.5% (active) | 22.2% | 16.7% | 3.41% (active) | – | -40.8% (active)
CCCCC1(CC)COC(CCC)OC1 (stereo unspecified) | 104% | 106% | 118% | 110% | 96.6% | 98.8% | 98.1 | 104%
Cc1cccc([N+](=O)[O-])c1Cl | 103% | 100% | 91.4% | 100% | 105% | 108% | – | 104%
